Results as given in PubChem BioAssay (Tox21).
Inconclusive results are not listed. Calls of active or inactive are those of the source. Unless noted, the call rests on the fitted dose curve.

Key:
[1] = Nuclear factor erythroid 2-related factor 2/antioxidant responsive element (Nrf2/ARE) small molecule agonists: qHTS cell viability counter screen in human keratinocytes (AID 1919968; active means well fitted curve in the direction sought with a large enough effect in the repeat runs; an effect the other way counts as inactive or inconclusive; further: nearly all actives have a fitted effect of over 55% in size)
How it was run: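 KeratinoSens cells (HaCaT keratinocytes stably carrying an ARE-luciferase reporter) were seeded at 1,500 cells/well and rested 5 h at 37 C/5% CO2. They were then exposed to compounds in DMSO for 23 h. Viability was read by CellTiter-Fluor fluorescence after 1 h.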

[2] = biological target: Gonadotropin-releasing hormone receptor (Homo sapiens) (UniProt P30968); assay: Human gonadotropin-releasing hormone receptor (GnRHR) small molecule agonists, calcium flux assay in GnRHR-HEK293 cells (AID 1920063); further: nearly all actives have a fitted effect of over 35% in size
How it was run: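 HEK293 cells stably expressing human GnRHR were plated 18 h at 37 °C, loaded with calcium dye 1 h at 37 °C, then given compound in agonist mode; fluorescence (Ex/Em 480/540) read kinetically for 3 min at 1 s intervals.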

[3] = biological target: KiSS-1 receptor (Homo sapiens) (UniProt Q969F8); assay: Human kisspeptin (KISS1R) small molecule agonists, calcium flux assay in KISS1R-HEK293 cells (AID 1920064; active means well fitted curve in the direction sought with a large enough effect in the repeat runs; an effect the other way counts as inactive or inconclusive)
How it was run: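 HEK293 cells stably expressing human KISS1R were plated 18 h at 37 °C, loaded with calcium dye for 1 h at 37 °C, then given compound by pin tool. Fluorescence (Ex/Em 480/540) was read kinetically for 3 min.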

[4] = G protein-coupled receptor (GPCR) small molecule agonists, calcium flux assay: HEK293 wild type cell line counter screen (AID 1920065)
How it was run: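 Cells were plated and cultured 18 h at 37 C/5% CO2, then loaded with calcium dye for 1 h at 37 C. Compounds in DMSO were pin-transferred in agonist mode, and fluorescence (Ex/Em 480/540) was read kinetically for 3 min at 1 s intervals.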

[5] = p53 small molecule agonists, cell-based qHTS assay with human liver microsomes (AID 1963577);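 further: p53 response element beta-lactamase reporter cells with liver microsomes plus NADPH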
How it was run: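 With metabolic activation: human liver microsomes (0.5 mg/mL final) plus NADPH (0.5 mg/mL final) added alongside compounds to p53RE-bla cells; 16 h 37 C exposure; beta-lactamase read by LiveBLAzer fluorescence.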

[6] = p53 small molecule agonists, cell-based qHTS assay with rat liver microsomes (AID 1963578)
How it was run: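 Metabolic activation by rat liver microsomes and NADPH, each 0.5 mg/mL final, added right after compounds to p53RE-bla reporter cells (4,000/well, plated 5 h earlier). 16 h at 37 C, then LiveBLAzer substrate for 2 h at room temperature in the dark; fluorescence read-out.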

[7] = p53 small molecule agonists, cell-based qHTS assay with human liver microsomes: qHTS cell viability counter screen (AID 1963579); further: nearly all actives have a fitted effect of over 45% in size
How it was run: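 Metabolic activation used human liver microsomes and NADPH, both 0.5 mg/mL final, over 16 hours at 37 C on p53RE-bla cells (4,000/well). Cytotoxicity measured by CellTiter-Glo luminescence, 30 min at room temperature.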

[8] = p53 small molecule agonists, cell-based qHTS assay with rat liver microsomes: qHTS cell viability counter screen (AID 1963580); further: nearly all actives have a fitted effect of over 45% in size
How it was run: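 In HCT-116 cells carrying a p53 response element-bla reporter, compounds were metabolically activated in situ by rat liver microsomes with NADPH over 16 h. Cell ATP content then served as the cytotoxicity measure.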

[9] = p53 small molecule agonists, cell-based qHTS assay: qHTS cell viability counter screen (AID 1963581); further: nearly all actives have a fitted effect of over 45% in size
How it was run: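 p53RE-bla HCT-116 cells were exposed to compounds for 16 h at 37 C; after the beta-lactamase FRET read in the same wells, CellTiter-Glo was added and luminescence (intracellular ATP) read after 30 min at room temperature.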

[10] = p53 small molecule agonists, cell-based qHTS assay (AID 1963582; active means well fitted activation curve with a large enough effect in the signal ratio in the repeat runs, not every such curve was filed as active; the % refers to the signal ratio)
How it was run: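 p53RE-bla beta-lactamase reporter cells rested 5 h at 37 C/5% CO2, then received compounds in DMSO by pin transfer and were incubated 16 h at 37 C. LiveBLAzer B/G FRET substrate was loaded for 2 h at room temperature before fluorescence reading.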

[11] = biological target: 5-hydroxytryptamine receptor 2A (Homo sapiens) (UniProt P28223); assay: 5-hydroxytryptamine receptor 2A (HTR2A) small molecule antagonists, cell-based qHTS assay (AID 1963586); further: nearly all actives have a fitted effect of over 45% in size
How it was run: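 Antagonist-mode intracellular calcium assay: DOI (4 nM) added after 5 min compound pre-incubation at room temperature to dye-loaded HTR2A-CHO cells. Fluorescence followed for 3 min, sampled every second.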

[12] = biological target: 5-hydroxytryptamine receptor 2A (Homo sapiens) (UniProt P28223); assay: 5-hydroxytryptamine receptor 2A (HTR2A) small molecule agonists, cell-based qHTS assay (AID 1963587); further: nearly all actives have a fitted effect of over 30% in size
How it was run: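 HTR2A-CHO cells, plated 18 h at 37 C/5% CO2, dye-loaded 1 h at 37 C; compounds in DMSO added by pin tool (agonist mode). Intracellular calcium flux read as kinetic fluorescence on FDSS over 2 min at 1 s intervals.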

[13] = biological target: Muscarinic acetylcholine receptor M1 (Homo sapiens) (UniProt P11229); assay: Cholinergic receptor muscarinic 1 (CHRM1) small molecule antagonists, cell-based qHTS assay (AID 1963588); further: nearly all actives have a fitted effect of over 40% in size
How it was run: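 CHRM1-CHO calcium-flux assay, antagonist mode. Cells were seeded 18 h, dye-loaded 1 h at 37 C and given compound for 5 min at RT, then acetylcholine was added at 50nM. FDSS fluorescence was read 3 min; 15 concentrations, three runs.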

[14] = biological target: Muscarinic acetylcholine receptor M1 (Homo sapiens) (UniProt P11229); assay: Cholinergic receptor muscarinic 1 (CHRM1) small molecule agonists, cell-based qHTS assay (AID 1963589); further: nearly all actives have a fitted effect of over 35% in size
How it was run: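 CHO cells stably expressing human CHRM1, seeded 18 h at 37 C/5% CO2, dye-loaded 1 h at 37 C, then given compound in agonist mode; intracellular calcium fluorescence read kinetically at 1 s intervals. Fifteen concentrations, three independent runs.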

[15] = cAMP Responsive Elements (CRE) small molecule agonists, cell-based qHTS assay (AID 1963590)
How it was run: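 CRE-bla HEK 293T cells in DMEM with 10% dialyzed FBS, NEAA, pyruvate and 25 mM HEPES were plated 18 h at 37 C/5% CO2, then exposed to compounds in DMSO for 3 h before LiveBLAzer B/G FRET substrate addition.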

[16] = cAMP Responsive Elements (CRE) small molecule antagonists, cell-based qHTS assay (AID 1963591; active means well fitted inhibition curve with a large enough effect in the signal ratio in the repeat runs, not every such curve was filed as active; the % refers to the signal ratio)
How it was run: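 CRE-bla HEK293T cells were plated 18 h at 37 °C/5% CO2, pinned with compound in DMSO, then stimulated with NKH477 at 0.25 uM final for 3 h. LiveBLAzer B/G FRET substrate was added and plates incubated 2 h at room temperature.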

[17] = biological target: Beta-2 adrenergic receptor (Homo sapiens) (UniProt P07550); assay: Adrenergic beta2 receptor (ADRB2) small molecule antagonists, cell-based qHTS assay (AID 1963592); further: series mostly up to about 92 µM; nearly all actives have a fitted effect of over 50% in size
How it was run: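 Cells (CHO, stable ADRB2 overexpression) incubated 18-20hr at 37C; compounds added from DMSO; agonist mix (1nM isoproterenol, 100uM IBMX, 25uM Ro-20-1724) added; 0.5hr RT; d2-cAMP and anti-cAMP-cryptate added; 1hr RT; 665/615 nm read.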

[18] = biological target: D(2) dopamine receptor (Homo sapiens) (UniProt P14416); assay: Dopamine D2 receptor (DRD2) small molecule agonists, cell-based qHTS assay (AID 1963594); further: nearly all actives have a fitted effect of over 35% in size; further: potency means the concentration at half of the fitted maximal effect
How it was run: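 HEK293 cells stably expressing DRD2 were cultured 24 h at 37 C, then given Ro20-1724 (0.1 mM final) and compounds for 10 min at room temperature. NKH477 (200nM) was then added for 30 min. cAMP was read by HTRF.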

[19] = biological target: D(2) dopamine receptor (Homo sapiens) (UniProt P14416); assay: Dopamine D2 receptor (DRD2) small molecule antagonists, cell-based qHTS assay (AID 1963595; active means well fitted inhibition curve with a large enough effect in the signal ratio in the repeat runs, with a control signal flat; the % refers to the signal ratio)
How it was run: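 Antagonist mode in DRD2-HEK293 cells: after compound addition with 0.1 mM Ro20-1724, cells received quinpirole (12 nM) and NKH477 (200 nM) for 30 min at room temperature; HTRF cAMP read after 1 h detection.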

[20] = biological target: Beta-2 adrenergic receptor (Homo sapiens) (UniProt P07550); assay: Adrenergic beta2 receptor (ADRB2) small molecule agonists, cell-based qHTS assay (AID 1963593);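 further: CHO cells stably overexpressing human ADRB2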
How it was run: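 CHO cells stably over-expressing ADRB2 were plated overnight at 37C, then dosed with compounds plus a stimulation mix containing 100uM IBMX and 25uM Ro-20-1724 for 0.5hr at room temperature. cAMP was measured by HTRF competition, 1hr.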

Measured: Potency

Chain of D(2) dopamine receptor (Homo sapiens) (P14416 whole entry, looked up): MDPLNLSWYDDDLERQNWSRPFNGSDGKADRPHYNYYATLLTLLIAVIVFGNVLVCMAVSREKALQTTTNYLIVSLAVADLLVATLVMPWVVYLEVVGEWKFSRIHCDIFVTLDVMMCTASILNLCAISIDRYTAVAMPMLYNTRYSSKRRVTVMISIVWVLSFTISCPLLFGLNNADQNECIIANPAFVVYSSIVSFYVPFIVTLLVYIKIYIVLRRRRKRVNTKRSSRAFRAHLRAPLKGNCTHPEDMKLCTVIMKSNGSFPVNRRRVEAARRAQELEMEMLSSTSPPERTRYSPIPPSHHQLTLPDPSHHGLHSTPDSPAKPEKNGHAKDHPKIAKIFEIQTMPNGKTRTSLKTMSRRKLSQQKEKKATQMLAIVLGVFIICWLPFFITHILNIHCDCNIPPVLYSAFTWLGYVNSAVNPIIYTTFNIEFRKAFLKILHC
Chain of 5-hydroxytryptamine receptor 2A (Homo sapiens) (P28223 whole entry, looked up): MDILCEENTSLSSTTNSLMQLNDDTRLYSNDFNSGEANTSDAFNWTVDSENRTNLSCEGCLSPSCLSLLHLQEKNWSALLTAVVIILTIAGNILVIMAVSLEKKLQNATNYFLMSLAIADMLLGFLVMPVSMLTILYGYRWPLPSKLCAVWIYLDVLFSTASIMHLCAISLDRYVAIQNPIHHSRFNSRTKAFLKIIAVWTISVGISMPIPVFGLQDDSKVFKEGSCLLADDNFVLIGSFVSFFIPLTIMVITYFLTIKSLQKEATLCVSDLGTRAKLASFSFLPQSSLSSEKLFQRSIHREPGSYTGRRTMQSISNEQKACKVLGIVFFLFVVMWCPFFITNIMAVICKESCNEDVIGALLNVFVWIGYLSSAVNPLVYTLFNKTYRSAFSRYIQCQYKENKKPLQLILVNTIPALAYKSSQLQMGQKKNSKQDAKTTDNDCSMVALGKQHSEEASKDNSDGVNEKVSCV
Chain of KiSS-1 receptor (Homo sapiens) (Q969F8 whole entry, looked up): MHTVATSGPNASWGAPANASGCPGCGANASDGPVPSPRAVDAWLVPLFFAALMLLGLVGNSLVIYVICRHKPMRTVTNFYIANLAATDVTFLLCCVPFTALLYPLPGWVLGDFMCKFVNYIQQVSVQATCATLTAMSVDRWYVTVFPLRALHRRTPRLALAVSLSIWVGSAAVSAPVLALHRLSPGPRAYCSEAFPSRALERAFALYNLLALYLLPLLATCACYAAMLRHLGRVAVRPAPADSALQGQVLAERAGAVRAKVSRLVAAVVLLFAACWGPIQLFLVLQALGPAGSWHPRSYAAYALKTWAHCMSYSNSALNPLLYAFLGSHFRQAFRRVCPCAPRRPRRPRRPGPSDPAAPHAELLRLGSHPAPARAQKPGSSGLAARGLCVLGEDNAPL
Chain of Beta-2 adrenergic receptor (Homo sapiens) (P07550 whole entry, looked up): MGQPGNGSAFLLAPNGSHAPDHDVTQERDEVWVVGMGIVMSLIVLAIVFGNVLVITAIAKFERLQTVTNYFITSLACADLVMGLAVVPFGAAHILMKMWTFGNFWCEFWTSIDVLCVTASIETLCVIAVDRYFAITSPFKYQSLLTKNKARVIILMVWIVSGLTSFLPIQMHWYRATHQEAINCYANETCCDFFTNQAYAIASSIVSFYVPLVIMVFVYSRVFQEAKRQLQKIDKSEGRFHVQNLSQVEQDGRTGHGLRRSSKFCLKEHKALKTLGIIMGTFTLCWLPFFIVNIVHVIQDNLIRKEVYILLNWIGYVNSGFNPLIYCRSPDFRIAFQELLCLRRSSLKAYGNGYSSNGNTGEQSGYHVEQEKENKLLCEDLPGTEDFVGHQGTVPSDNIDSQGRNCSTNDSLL
Chain of Muscarinic acetylcholine receptor M1 (Homo sapiens) (P11229 whole entry, looked up): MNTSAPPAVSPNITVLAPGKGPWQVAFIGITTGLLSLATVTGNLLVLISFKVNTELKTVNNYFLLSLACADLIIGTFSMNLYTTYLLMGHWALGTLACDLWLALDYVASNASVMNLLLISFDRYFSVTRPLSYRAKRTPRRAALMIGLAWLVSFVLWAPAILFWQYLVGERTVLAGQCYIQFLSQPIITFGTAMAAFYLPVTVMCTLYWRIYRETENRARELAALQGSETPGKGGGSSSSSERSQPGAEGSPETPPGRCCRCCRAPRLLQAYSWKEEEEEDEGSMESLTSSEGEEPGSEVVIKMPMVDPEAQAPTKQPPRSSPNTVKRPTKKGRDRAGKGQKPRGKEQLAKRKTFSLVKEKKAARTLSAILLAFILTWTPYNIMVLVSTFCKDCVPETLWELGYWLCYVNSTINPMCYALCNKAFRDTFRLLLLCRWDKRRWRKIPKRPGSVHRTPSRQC
Chain of Gonadotropin-releasing hormone receptor (Homo sapiens) (P30968 whole entry, looked up): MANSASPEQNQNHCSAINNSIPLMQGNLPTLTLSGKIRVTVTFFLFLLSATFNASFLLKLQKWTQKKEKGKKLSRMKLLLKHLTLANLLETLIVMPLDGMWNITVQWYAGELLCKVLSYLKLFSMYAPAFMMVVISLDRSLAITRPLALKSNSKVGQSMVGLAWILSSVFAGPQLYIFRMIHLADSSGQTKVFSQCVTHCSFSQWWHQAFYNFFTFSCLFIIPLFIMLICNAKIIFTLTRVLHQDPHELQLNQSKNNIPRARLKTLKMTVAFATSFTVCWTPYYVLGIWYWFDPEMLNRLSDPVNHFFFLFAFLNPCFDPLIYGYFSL

COc1cccc(N)c1
not listed: [20]
inactive: all other assays above

C/C(CC(C)C)=N\O
inactive: all assays above

CSc1c(Cl)c(Cl)c(Cl)c(Cl)c1Cl
inactive: all assays above

COc1ccnc2c1CCCCC2S(=O)c1nc2ccccc2[nH]1 (stereo unspecified)
inactive: all assays above

CC(C)Cc1ccc(CC(=O)O)cc1
not listed: [16]
inactive: all other assays above

SCCc1cnccn1
not listed: [16] | [19]
inactive: all other assays above

Cc1cc(Cl)c(C)cc1Cl
inactive: all assays above

O=C1CCCC(=O)O1
not listed: [16] | [19] | [20]
inactive: all other assays above

CC(C)COC(=O)/C=C/c1ccccc1
not listed: [16] | [17]
inactive: all other assays above

C1CCC2=NCCCN2CC1
not listed: [20]
inactive: all other assays above

CC1(COc2ccc(CC3SC(=O)NC3=O)cc2)CCCCC1 (stereo unspecified)
active: [18] 12.8 µM
inactive: [1] | [5] | [6] | [8] | [9] | [10] | [17] | [20] | [19]

C=CCOC(=O)CCC1CCCCC1
inactive: all assays above

Oc1ccccc1-c1nnco1
not listed: [20]
inactive: all other assays above

CC(C)CCCC(C)CC=O (stereo unspecified)
not listed: [2] | [3] | [4] | [12] | [14] | [20]
inactive: all other assays above

CCCOCC(C)OCC(C)O (stereo unspecified)
not listed: [20]
inactive: all other assays above

CC1(CO)CN(c2ccccc2)NC1=O (stereo unspecified)
not listed: [18]
inactive: all other assays above
